The text below walks through data of PubChem BioAssay (NCI).

Among the test systems are NCI-H23 lung; NCI-H226 lung; NCI-H322M lung; HOP-62 NSCLC; NCI-H460 lung; HOP-92 NSCLC; NCI-H522 lung; A549/ATCC NSCLC; 786-0 renal; COLO 205 colon.
What all share (assay): NCI-60 one-dose screen, 48 h (100 = growth as untreated, 0 = no growth, -100 = all killed)
Details in all cases: 10 µM unless noted

SMILES strings stand for the structures. Compounds without any hit were thinned out: in the full panel of roughly 83,000, 20% have a hit.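 Assay: single dose, 48 h. Readout: percent growth (0 = no net growth; negative = cell death). Active: <10.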 Unmarked numbers belong to inactive results. Active and inactive are the calls of the source.

Regarding `OC(c1cc2c(Cl)cc(Cl)cc2c2cc(C(F)(F)F)ccc12)C1CCCCN1` (stereo not given), the growth in the assay on NCI-H23 lung was -77.5% (active); in the assay with NCI-H226 lung it was -66% (active); with NCI-H322M lung, -69.7% (active); in the assay with HOP-62 NSCLC, -90% (active); in the assay on NCI-H460 lung, -73.6% (active); in the assay with HOP-92 NSCLC, -88.8% (active). Besides, the growth in the assay with NCI-H522 lung is -83.9% (active); with A549/ATCC NSCLC, -80.9% (active); with 786-0 renal, -67.6% (active); in the assay with COLO 205 colon, -88.3% (active).
Consider `Cc1cc(C)cc(NC(=O)Cn2nncc2CN2C(=O)CSC2=O)c1`, for which the growth with NCI-H23 lung was 97.5%; with NCI-H226 lung, 104%; in the assay with NCI-H322M lung it was 109%; in the assay with HOP-62 NSCLC it was 102%; in the assay on NCI-H460 lung it was 107%; with HOP-92 NSCLC, 124%. Also, the growth is 94.5% in the assay with NCI-H522 lung, 102% with A549/ATCC NSCLC, 108% with 786-0 renal and 108% in the assay with COLO 205 colon.
Consider `CCOC(=O)C(=CNc1ccccc1Cl)C(=O)OCC`, for which the growth is 103% in the assay on NCI-H23 lung; 122% in the assay with NCI-H226 lung; 110% in the assay with NCI-H322M lung; 94.5% in the assay with HOP-62 NSCLC; 103% in the assay with NCI-H460 lung; 97.2% in the assay with HOP-92 NSCLC. The growth was 72% in the assay with NCI-H522 lung, 85.6% in the assay with A549/ATCC NSCLC, 87.7% with 786-0 renal and 129% in the assay on COLO 205 colon.
Take `N=C(N)c1ccc(-c2ccc(-c3cc(Cl)cc(Cl)c3)o2)nc1`: the growth was 3.49% (active) in the assay with NCI-H23 lung; 99.5% in the assay on NCI-H226 lung; -30.9% (active) in the assay with NCI-H322M lung; -72.7% (active) in the assay with HOP-62 NSCLC; -78.8% (active) in the assay on NCI-H460 lung; 73.3% in the assay with HOP-92 NSCLC. Further, the growth in the assay with NCI-H522 lung is -67.4% (active); in the assay with A549/ATCC NSCLC, -68.8% (active); in the assay with 786-0 renal, -64.9% (active); in the assay on COLO 205 colon it was -76.6% (active).
Regarding `CC(=O)c1c(C)nc(-c2cc(C)cc(Cl)c2)nc1-c1cccc(Oc2ccccc2)c1`, the growth was 86% in the assay on NCI-H23 lung; 84% in the assay on NCI-H226 lung; 91% in the assay with NCI-H322M lung; 76.2% in the assay on HOP-62 NSCLC; 36.1% in the assay with NCI-H460 lung; 38% in the assay on HOP-92 NSCLC. For the same compound, the growth is 59% in the assay on NCI-H522 lung, 69.1% in the assay with A549/ATCC NSCLC, 70.3% in the assay on 786-0 renal and 70.2% in the assay with COLO 205 colon.
For `CNCc1cccc2c1OCCOCCOCCC(C)S(=O)(=O)c1ccc(cc1)-c1cnc(N)c(n1)C(=O)N2` (stereo not given), the growth with NCI-H23 lung was 77.9%; in the assay with NCI-H226 lung it was 31.6%; in the assay on NCI-H322M lung it was 67%; in the assay on HOP-62 NSCLC, 37.7%; in the assay with NCI-H460 lung it was 11.2%; in the assay with HOP-92 NSCLC, 80.3%. Besides, the growth in the assay on NCI-H522 lung is 34.4%; in the assay with A549/ATCC NSCLC, 33%; in the assay with 786-0 renal, 10.6%; with COLO 205 colon, 33.7%.
As for `CCCCCCCCNC(C)C(O)c1ccc(SC(C)C)cc1` (stereo not given), the growth was 74.2% in the assay with NCI-H23 lung; 96% in the assay on NCI-H226 lung; 87.9% with NCI-H322M lung; 85% with HOP-62 NSCLC; -37.7% (active) in the assay on NCI-H460 lung; -28.1% (active) in the assay with HOP-92 NSCLC. For the same compound, the growth in the assay with NCI-H522 lung is 12.1%; in the assay with A549/ATCC NSCLC, 98.8%; with 786-0 renal, -14.9% (active); with COLO 205 colon it was 4.17% (active).
As for `CCSc1ccc([C@@H]2[C@@H](N)C(=O)N2c2cc(OC)c(OC)c(OC)c2)cc1`, the growth in the assay with NCI-H23 lung is 35.9%; in the assay with NCI-H226 lung, 59.4%; in the assay on NCI-H322M lung it was 45.7%; in the assay with HOP-62 NSCLC, 41.8%; in the assay with NCI-H460 lung, 12.2%; in the assay on HOP-92 NSCLC, 113%. Moreover, the growth in the assay on NCI-H522 lung was 18.7%; with A549/ATCC NSCLC it was 30.5%; in the assay on 786-0 renal it was 31.7%; with COLO 205 colon it was -5.46% (active).
`O=C(C(Br)C(Br)c1ccccc1)C(Br)C(Br)c1ccccc1` (stereo not given): the growth is 8.99% (active) in the assay with NCI-H23 lung; -36.5% (active) with NCI-H226 lung; 84.2% in the assay with NCI-H322M lung; 3.69% (active) in the assay on HOP-62 NSCLC; 64% in the assay on NCI-H460 lung; -60.7% (active) in the assay with HOP-92 NSCLC. In addition, the growth with NCI-H522 lung is -90.6% (active); with A549/ATCC NSCLC it was 29.4%; in the assay with 786-0 renal, -62.7% (active); in the assay with COLO 205 colon it was -47.8% (active).
In the case of `CCN(CC)Cc1cc(Nc2ccnc3cc(Cl)ccc23)cc(-c2ccc(Cl)cc2)c1O`, the growth with NCI-H23 lung is 24%; with NCI-H226 lung, 17.6%; in the assay with NCI-H322M lung, 5.72% (active); in the assay with HOP-62 NSCLC it was -46.1% (active); in the assay with NCI-H460 lung it was 3.23% (active); with HOP-92 NSCLC it was -8.91% (active). Further, the growth in the assay with NCI-H522 lung is 35.3%; with A549/ATCC NSCLC it was 20.7%; in the assay with 786-0 renal, 55%; in the assay with COLO 205 colon, 55.8%.
`COc1ccc(C(=O)C(CN(C)C)c2ccccc2)cc1` (stereo not given): the growth in the assay on NCI-H23 lung is 13.2%; in the assay with NCI-H226 lung, 71.5%; with NCI-H322M lung, 96%; with HOP-62 NSCLC, 83.6%; in the assay on NCI-H460 lung, 47.7%; in the assay on HOP-92 NSCLC it was -4.35% (active). Further, the growth with NCI-H522 lung is -73.9% (active); with A549/ATCC NSCLC it was 72.6%; with 786-0 renal, -36.2% (active); in the assay on COLO 205 colon, 22.8%.
For `COCCCNCC(=O)Nc1c(C)cccc1C`, the growth in the assay on NCI-H23 lung is 110%; in the assay with NCI-H226 lung, 106%; in the assay with NCI-H322M lung, 139%; in the assay with HOP-62 NSCLC, 107%; in the assay with NCI-H460 lung, 116%; with HOP-92 NSCLC, 103%. Also, the growth with NCI-H522 lung is 112%; in the assay with A549/ATCC NSCLC it was 96.7%; with 786-0 renal it was 93.8%; in the assay with COLO 205 colon it was 109%.
With `CC1CCN(Cc2ccc(NC(=O)c3cc4ccc5cccnc5c4[nH]3)cc2)CC1`, the growth with NCI-H23 lung was 25.2%; in the assay on NCI-H226 lung it was 43%; in the assay on NCI-H322M lung, 49.2%; in the assay with HOP-62 NSCLC, 26.2%; in the assay on NCI-H460 lung it was 8.35% (active); with HOP-92 NSCLC, 63.7%. Besides, the growth was 23% with NCI-H522 lung, 25.7% with A549/ATCC NSCLC, 36.8% in the assay with 786-0 renal and -16.3% (active) in the assay on COLO 205 colon.
